# Screening data from PubChem.
# Gal4-VP16 FLuc – VP16 counterscreen qHTS for inhibitors of ROR gamma transcriptional activity; Drosophila S2 Gal4-VP16 UAS-luciferase, luminescence, 20 h; Potency, µM (titrated, usually from 53.6 µM), actives largely listed as inhibitors; actives 3.5% (n = 310,000); AID 2546, 2010;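 further: Gal4-VP16 expression switched on by copper sulfate through the metallothionein promoter; nearly all actives have a fitted effect of over 50% in size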
# RORg inh – qHTS for inhibitors of ROR gamma transcriptional activity | Nuclear receptor ROR-gamma (Mus musculus), P51450 | Drosophila S2 Gal4-RORgamma UAS-luciferase reporter, 20 h | Potency, µM (top dose mostly 53.6 µM), most hits filed as inhibitors | actives 5.4% (n = 310,000) | AID 2551, 2010; further: nearly all actives have a fitted effect of over 60% in size
# Target sequence (P51450 whole entry, looked up, the tested form may be a part): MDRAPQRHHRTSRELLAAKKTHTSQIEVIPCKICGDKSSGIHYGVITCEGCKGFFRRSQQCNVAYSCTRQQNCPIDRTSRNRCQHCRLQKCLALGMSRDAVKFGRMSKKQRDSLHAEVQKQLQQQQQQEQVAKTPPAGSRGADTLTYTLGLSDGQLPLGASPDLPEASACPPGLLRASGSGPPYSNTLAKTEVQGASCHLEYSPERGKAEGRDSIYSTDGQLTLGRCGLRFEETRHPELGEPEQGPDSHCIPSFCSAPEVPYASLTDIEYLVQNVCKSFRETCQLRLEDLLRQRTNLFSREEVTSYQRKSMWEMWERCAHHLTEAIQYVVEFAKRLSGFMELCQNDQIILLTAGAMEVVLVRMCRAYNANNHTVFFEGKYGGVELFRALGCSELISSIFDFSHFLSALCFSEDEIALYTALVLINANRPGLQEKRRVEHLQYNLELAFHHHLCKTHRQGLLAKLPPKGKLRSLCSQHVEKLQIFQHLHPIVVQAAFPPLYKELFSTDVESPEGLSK
#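 Drosophila Schneider cells stably carrying a metallothionein-driven Gal4 DBD–ROR gamma fusion and a UAS-Photinus luciferase reporter were exposed to compound for 1 hr, then induced with copper sulfate (700 uM final) for 20 hr at ambient temperature before luminescence reading.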
# HepG2 viability – qHTS for Inhibitors of TGF-b: Cytotox Counterscreen; HepG2 CAGA-GFP viability, ATP luminescence, 18 h; Potency, µM (series often up to 46.1 µM), hits mostly cytotoxic; actives 0.76% (n = 410,000)
#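 HepG2 CAGA-GFP cells (1000/well, DMEM with 1% FBS) received compound, then TGF-beta at 500 pg/mL final, and were incubated 18 hours at 37 degrees C. Viability was read by CellTiter-Glo luminescence. Media-only wells were set as complete cell-killing and DMSO as no toxicity.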
# TGFb inhibitor – qHTS for Inhibitors of TGF-b. Potency, µM (top dose mostly 46.1 µM), most hits filed as inhibitors. actives 1.2% (n = 410,000). HepG2 CAGA-GFP TGF-b/SMAD3 reporter, GFP fluorescence, 18 h; TGF-beta stimulated, 500 pg/mL final; further: nearly all actives have a fitted effect of over 65% in size
#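 First, reporter cells (HEPG2 CAGA-GFP) rested 2 h at 37 degrees C. Next, compounds were pinned in and TGF-beta added to 500 pg/mL final. After 18 h, GFP was imaged per cell and summed per well.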
# ATXN viability – Viability Counterscreen for Primary qHTS for Inhibitors of ATXN expression; S2 cells (HEK-293 line with an ATXN2-luciferase reporter) viability, CellTiter-Fluor protease fluorescence, 24 h; Potency, µM (highest dose often 56.7 µM), hits mostly cytotoxic; actives 0.49% (n = 400,000); further: nearly all actives have a fitted effect of over 40% in size
# ATXN2 expr inh – Primary qHTS for Inhibitors of ATXN expression; HEK-293 ATXN2-luciferase reporter, luminescence, 24 h; Potency, µM (highest dose often 57 µM), actives largely listed as inhibitors; actives 0.72% (n = 360,000); further: nearly all actives have a fitted effect of over 55% in size
#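 qHTS (up to 57 uM final) was run with 24 h compound exposure of reporter cells at 37 °C. Each well was multiplexed: SteadyGlo luminescence measured ATXN2-luciferase expression after a fluorogenic Gly-Phe-AFC viability readout (25 uM final).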
# Hits are given with their value; – = inactive; ? = inconclusive; · = no result given; [ ] = dose if it differs, or a comment. Compounds with a hit are over-represented: about 6.1% of the library has one in this group of screens. The call rests on the fitted dose curve; in most records, active means well fitted curve in the direction sought with a large enough effect; inconclusive means small, poorly fitted or top-dose-only effect, or another doubt; inactive means no such curve, though single readings can be large; an effect the other way counts as inactive or inconclusive.
SMILES,Gal4-VP16 FLuc,RORg inh,HepG2 viability,TGFb inhibitor,ATXN viability,ATXN2 expr inh
CC1Nc2ncnc(N3CCc4ccccc4C3)c2N(Cc2ccc(Br)cc2)C1=O (centres undefined),·,·,–,?,?,?
CCOC(=O)c1[nH]c2ccccc2c1NC(=O)c1ccccc1OC,·,·,–,–,?,–
CCOc1ccc(CCNC(=O)Cn2nnc(-c3ccc(OC)c(OC)c3)n2)cc1OCC,·,·,–,–,–,–
CCOc1ccc(C(=O)Nc2cccc(NC(=O)c3ccc(Cl)cc3Cl)c2)cc1,·,·,–,11µM,·,·
CN1CCN(Cn2cc(/C=C/C(=O)c3ccccc3)c3ccccc32)CC1,–,?,–,13µM,?,–
COc1ccc(NC(=O)/C(Cl)=C(/Cl)S(=O)(=O)Cc2ccc(C)cc2)cn1,3.16µM,4.47µM,5.62µM,?,8.91µM,7.08µM
Cc1ccc(-n2c(C)cc(/C=N/NC(=O)c3ccncc3)c2C)c(C)c1,–,–,–,–,–,–
Cc1ccn2cc(-c3ccc(Br)cc3)nc2c1,?,8.9µM,–,?,–,·
Cc1ccccc1NC(=S)NCc1cccn1C,?,?,–,–,–,–
Cc1ccc(NC2=C/C(=N/S(=O)(=O)c3cccs3)c3ccccc3C2=O)cc1C,–,?,–,–,–,–
CCOC(=O)c1c(NC(=O)CCCOc2ccc(C(C)(C)C)cc2)sc2c1CCC2,·,·,–,–,–,–
COc1cc(NS(=O)(=O)c2ccc(NC(=O)c3ccccc3C(=O)O)cc2)nc(OC)n1,·,·,–,–,–,–
O=C(NCc1cccnc1)c1ccc2c(=O)n(CCCN3CCCC3=O)c(=S)[nH]c2c1,–,–,–,–,·,·
Cc1c(Cl)cccc1NC(=S)NCc1cccn1C,18µM,4.5µM,–,–,–,–
COc1ccc(NC(=O)C(c2ccc(C)cc2)N(C)C(=O)/C=C\c2ccc3c(c2)OCO3)cc1 (centres undefined),·,·,–,–,–,–
COc1ccccc1C(=O)Nc1nnc(SCC(=O)NCc2ccco2)s1,?,?,–,–,–,–
COc1cccc(CNC(=O)C2CCCN(c3nn4cc(-c5ccc(C)cc5)nc4s3)C2)c1 (centres undefined),·,·,–,–,·,·
CCCc1c(-c2ccc(Cl)cc2)ncn1CCc1ccccc1OC,·,·,·,·,35µM,?
CC(=O)C1=C(c2ccc(Br)cc2)C(=O)c2ccccc2C1=O,6.3µM,14µM,–,?,7.1µM,3.5µM
CC(CNCCCn1cnc2c(OCc3ccccc3)ncnc21)c1ccccc1 (centres undefined),·,·,–,?,?,?
COc1cccc(C2(CC(=O)N3CCN(c4nonc4C)CC3)CC(=O)N(C3CCCC3)C2=O)c1 (centres undefined),·,·,·,·,–,·
Cc1ccc(C)c(-n2c(-c3csc(C)c3C)n[nH]c2=S)c1,5µM,?,–,–,–,–
Cc1ccc(-n2c(=S)[nH]c3sc4c(c3c2=O)CCc2ccccc2-4)cc1,0.63µM,0.45µM,–,–,?,·
